From PubChem
5HT1E ag = 5-HT1E receptor agonists, primary screen, cell-based, HTS; activation, % at 6 µM; 65,000 tested, 0.69% active; CHO 5-HT1E Ga15 NFAT-bla reporter, FRET; 0% DMSO wells, 100% control agonist wells; 5-hydroxytryptamine receptor 1E (Homo sapiens), P28566;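 active means activation above a set limit, the screen-wide mean activation plus 3 SD, cut at about 8.5% in these data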;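 further: 100% = positive control agonist at 1 µM giving full maximal response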
Target sequence (P28566 whole entry, looked up): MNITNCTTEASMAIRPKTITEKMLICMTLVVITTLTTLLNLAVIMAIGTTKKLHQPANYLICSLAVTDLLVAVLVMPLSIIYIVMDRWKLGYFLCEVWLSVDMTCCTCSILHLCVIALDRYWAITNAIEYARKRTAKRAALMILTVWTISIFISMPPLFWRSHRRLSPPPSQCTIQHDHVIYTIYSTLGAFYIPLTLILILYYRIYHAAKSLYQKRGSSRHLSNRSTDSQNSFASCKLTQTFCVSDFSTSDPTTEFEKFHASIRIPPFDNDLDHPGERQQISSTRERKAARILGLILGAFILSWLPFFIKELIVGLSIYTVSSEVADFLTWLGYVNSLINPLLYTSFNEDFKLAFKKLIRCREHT
Htt clearance = clearance of mutant huntingtin inclusions, primary screen, imaging, HeLa Exon1htt(103Q)mCFP, confocal imaging; aggregate imaging; zero = plate's median compound well; inhibition, % at 1.5 µM; 47,000 tested, 0.42% active; AID 853, 2007;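 active means inhibition of aggregate fluorescence above about 70%, also judged a hit by eye on the cell image, limit read from the data, passing the limit was not always enough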;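 further: cells exposed to compound for three days before fixation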
5HT1E antag = 5-HT1E receptor antagonists, primary screen, cell-based, HTS | 5-hydroxytryptamine receptor 1E (Homo sapiens), P28566 | 65,000 tested, 0.99% active | inhibition, % at 6 µM | CHO 5-HT1E Ga15 NFAT-bla reporter, FRET, antagonist;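 active means inhibition above a set limit, the mean inhibition across every tested compound plus 3 SD, cut at about 29% in these data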;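 further: signal is the 460 over 535 nm emission ratio of beta-lactamase substrate; 0% = agonist plus DMSO wells and 100% = wells without agonist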
5HT1a ag = human 5-HT1a receptor agonists, primary screen, cell-based, CHO, Ga15 NFAT-bla reporter | CHO 5-HT1a Ga15 NFAT-bla reporter, FRET ratio; 0% basal, 100% maximal reference agonist | activation, % at 10 µM | 65,000 tested, 0.56% active;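 active means activation above the screen-wide mean activation plus 3 SD, cut at about 19% in these data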;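 further: 0% = DMSO wells and 100% = 5-CT at EC100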
5-HT1A blocker = human 5-HT1a receptor antagonists, primary screen, cell-based, CHO, Ga15 NFAT-bla reporter; CHO 5-HT1a Ga15 NFAT-bla reporter, antagonist mode; inhibition, % at 10 µM; 62,000 tested, 0.68% active;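 active means inhibition above the mean of all tested compounds plus 3 SD, cut at about 43% in these data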;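 further: receptor stimulated by 5-CT agonist at 100 nM near EC80; beta-lactamase reporter measured by ratiometric fluorescence of a cleavable substrate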
Numbers without * were called inactive; · = not tested or not shown. A selection: hits, their analogues and other compounds. The true share with any hit is near 2.3%.

SMILES | 5HT1E ag | Htt clearance | 5HT1E antag | 5HT1a ag | 5-HT1A blocker
Cn1nnnc1Sc1ncnc2scc(-c3ccccc3)c12 | 0.2 | · | 28.1 | -0.8 | 32.0
CC(=O)C1=C(C)NC(SCC(=O)c2cc(Cl)ccc2Cl)=C(C#N)C1c1ccco1 (stereo unspecified) | -0.3 | -87.7 | 31.2* | -2.7 | 32.7
O=C1CCCc2sc3c(c2N1)CCCCC3 | 10.6* | · | 1.6 | 0.6 | -1.3
CCCSc1nc(N)c(C#N)c(-c2ccc(C)cc2)c1C#N | -0.4 | · | 1.5 | 1.1 | -22.7
Nc1ccc(C(O)(C(F)(F)F)C(F)(F)F)cc1 | · | 39.4 | · | · | ·
Cn1cc(/C=N/n2cnc3scc(-c4ccc(Cl)cc4)c3c2=O)c2ccccc21 | -0.6 | · | 82.6* | -4.9 | 71.1*
CCCNC(=O)c1c(N)n(-c2cccc(OC)c2)c2nc3ccccc3nc12 | 8.7* | 25.7 | -11.2 | 41.7* | -25.9
O=c1c2ccccc2nc(SCc2cn3ccsc3n2)n1-c1ccccc1 | 0.5 | 0.6 | 37.6* | 1.0 | -1.2
COc1ccc(-c2cc(N)n(S(=O)(=O)c3c(F)c(F)c(F)c(F)c3F)n2)cc1OC | -0.2 | -25.4 | 32.9* | 0.1 | 46.1*
Cn1c(=O)cc(OCCCC(=O)NCCN2CCN(c3ccccc3F)CC2)c2ccccc21 | 0.5 | -44.8 | -1.4 | 0.1 | 23.4
Cc1ccc(Cn2c(Sc3nnc(C)s3)nc3c2c(=O)[nH]c(=O)n3C)cc1 | -0.2 | · | 40.6* | -0.6 | -4.4
COC(=O)c1cc(=O)n(C2CC2)c(=NC2CC2)s1 | -0.3 | · | 31.2* | 1.1 | 6.4
CCOC(=O)c1c(C)nc2ccccc2c1C | · | 10.3 | · | · | ·
CC1CCCC(NC(=O)CN(C)S(=O)(=O)c2cccc3cccnc23)C1C (stereo unspecified) | -0.7 | 28.3 | -11.9 | -0.8 | 10.7
CCOC(=O)c1[nH]c2c(c1C)C(=O)CC(c1ccco1)C2 (stereo unspecified) | -0.3 | · | 74.5* | -1.2 | 53.1*
CCOc1cc2[nH]c(=O)n(CC3CCC(C(=O)NC(C)CC)CC3)c(=O)c2cc1OCC (stereo unspecified) | -0.3 | · | 3.0 | -0.9 | -5.0
CCN1CCCC1CNC(=O)CSc1cc(=O)n(CC)c2ccccc12 (stereo unspecified) | 0.1 | 37.6 | 2.3 | -1.5 | 0.7
O=C(C1CCCN(S(=O)(=O)c2cccc3cccnc23)C1)N1CCN(c2ccccc2F)CC1 (stereo unspecified) | 1.0 | -22.6 | -6.6 | -0.1 | -17.3
COc1ccc(OC)c(N=c2oc3cc(O)ccc3cc2C(N)=O)c1 | 12.1* | 12.9 | -21.1 | 39.1* | -52.8
Cc1nc(SCC(=O)c2ccccc2)c(C#N)c(-c2ccco2)c1C(=O)NCc1ccco1 | 0.6 | · | -2.1 | 0.3 | ·
COC(=O)Nc1nc2ccc(C(=O)c3ccccc3)cc2[nH]1 | 1.4 | · | 74.6* | -1.7 | ·
Cc1cc(-n2c(=O)c(C#N)cc3c(=O)n4cccc(C)c4nc32)no1 | 3.1 | · | -3.6 | 49.2* | -20.6
CCCSc1ccc2nc(NC(=O)OC)[nH]c2c1 | -0.7 | · | 41.5* | -5.1 | ·
Cc1cccc(N2CCN(C(=O)C3CCCN(S(=O)(=O)c4cccc5cccnc45)C3)CC2)c1C (stereo unspecified) | 17.7* | · | -0.2 | 4.6 | 6.3
Cc1cccn2c(=O)c3cc(C#N)c(=O)n(-c4c(C)n(C)n(-c5ccccc5)c4=O)c3nc12 | -0.7 | · | 0.7 | -1.2 | 1.4
SMILES | 5HT1E ag | Htt clearance | 5HT1E antag | 5HT1a ag | 5-HT1A blocker
CC1CC(N(C(=O)c2ccco2)c2ccccc2)c2ccccc2N1 (stereo unspecified) | 16.2* | · | -5.9 | -0.6 | 9.6
C=CCc1ccccc1OCC(O)CNC (stereo unspecified) | 9.4* | 18.2 | -4.2 | -0.4 | 7.0
Cc1nnc(SC(=O)N2c3ccccc3Sc3ccccc32)s1 | 0.1 | · | 24.1 | -1.4 | 74.1*
Cc1cccc(-c2noc(CN(C(=O)C(c3ccccc3)c3ccccc3)C(C)C)n2)c1 | · | -11.2 | · | · | ·
CCOC(=O)C1C(=O)OC(C)(C)C1C(C)C(=O)c1ccccc1 (stereo unspecified) | · | -44.6 | · | · | ·
Clc1ccc(C2=Nn3c(nnc3-c3n[nH]c4c3CCC4)SC2)cc1 | 1.2 | · | 21.5 | -1.1 | 24.1
Cn1cc(C(=O)NCCc2ccccc2)c(=O)c2cc(S(=O)(=O)N3CCOCC3)ccc21 | 76.6* | · | 5.0 | -1.8 | -3.3
C=CCc1ccccc1OCC(O)Cn1ccnc1C (stereo unspecified) | -0.6 | · | 1.3 | -1.0 | -4.4
c1ccc2c(c1)Cc1cc(CN3CCOCC3)ccc1-2 | 0.3 | · | 2.9 | 0.4 | -21.6
